Our source for the inhibition values is ChEMBL document CHEMBL1961873, “Compounds: GSK PKIS; Assays: Nanosyn kinase panel” (2012).

The structures appear in SMILES notation.
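Further: mean inhibition of CDK2 in complex with cyclin E.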

For the test, the target named is Cyclin-dependent kinase 2 (Homo sapiens) (UniProt P24941). As to conditions: at 0.1 µM.
As for `NS(=O)(=O)c1ccc(N/N=C2\C(=O)Nc3ccc(C(=O)NCCCn4ccnc4)cc32)cc1`, the inhibition worked out at 65%.

As to `O=C(Nc1ccc(Oc2ccc3[nH]c(NC(=O)c4ccccc4)nc3c2)cc1)Nc1cc(C(F)(F)F)ccc1F`, the inhibition turned out to be 2.28%.

For `COc1ccc2cc(-c3c(-c4ccncc4)nc(-c4ccc([S+](C)[O-])cc4C)n3C)ccc2c1` (stereo not given), the inhibition was 1.09%.

For the molecule `Cc1ccc(NC(=O)c2ccoc2)cc1-c1ccc(C(=O)NCC2CC2)cc1`, the inhibition came to 0.91%.

For `C[C@@H](Oc1cc(-n2cnc3ccc(OC4CCN(C)CC4)cc32)sc1C(N)=O)c1ccccc1Cl`, the inhibition is -0.63%.

Turning to `CN(c1ccc(NC(=O)Nc2c(Cl)cccc2Cl)cc1)c1ccnc(Nc2cccc(CS(C)(=O)=O)c2)n1`, the inhibition was -0.54%.

With `Fc1ccc(-c2ncn(C3CCNCC3)c2-c2ccnc(Oc3ccc(Oc4ccccc4)cc3)n2)cc1`, the inhibition was found to be 2.95%.

Turning to `COc1cccc(/C=N/Nc2ncnc3c2cnn3-c2cccc(OC)c2)c1`, the inhibition came out at 2.49%.

For the molecule `O=C(Nc1n[nH]c2nc(-c3ccc(O)cc3)c(Br)cc12)C1CC1`, the inhibition worked out at 36.5%.

Take `COc1cc2ncn(-c3cc(OCc4ccccc4C(F)(F)F)c(C(C)=O)s3)c2cc1OC`: the inhibition is 2.2%.

Regarding `Cc1ccc(C(=O)NC2CCC2)cc1-c1ccc(C(=O)NCC2CC2)cc1`, the inhibition was found to be 2.25%.

For `COC(=O)Nc1nc2ccc(Sc3ccc(NC(=O)Nc4cc(C(F)(F)F)ccc4F)cc3)cc2[nH]1`, the inhibition was found to be 0.48%.

`COc1ccc(-c2ccc3c(NC(=O)C4CC4)n[nH]c3n2)cc1`: the inhibition came to 1.4%.

Take `Cc1ccc(C(=O)NC(C)C)cc1-c1ccc(C(=O)NCC2CC2)cc1`: the inhibition was -0.92%.

Take `O=C(Nc1n[nH]c2cc(-c3ccccc3)ccc12)C1CC1`: the inhibition is 4.57%.

Broadly, the inhibition is the relative decrease from the control value, in per cent.
